From PubChem BioAssay (NCATS) come the findings set out here.

Values joined by “and” are separate entries in the source; they are usually repeats but may differ in a detail not shown here. Identical values can stand only once. Unmarked numbers belong to inactive results. Records with an inconclusive call do not appear. Active and inactive are the calls of the source. Unless noted, the call rests on the fitted dose curve; in most records, active means well fitted curve in either direction with a large enough effect (not every such curve was filed as active); inconclusive means small, poorly fitted or top-dose-only effect, or another doubt; inactive means flat fitted curve, though single readings scatter.

Assay [1] in a line: NFAT Signaling Pathway (AID 444).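 Further: carbachol stimulus at about its EC50 of 1 µM final; on the % scale 0 is the no-effect control and ±100 the full control effect.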 As to conditions: Jurkat NFAT-bla M1, carbachol, beta-lactamase ratio, 5 h. The method in brief: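 Jurkat cells with NFAT-driven β-lactamase reporter and co-expressed M1 receptor, stimulated with carbachol (final 1 uM, ~EC50), compound titration, 5 h at 37 °C. CCF4 loaded 1 h at RT; 460/530 nm ratio gave %activity and AC50.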
A short description of assay [2]: Stat Signaling Pathway (AID 446).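 Further: ME-180 cervical cancer cells given 40 pM IL-6 alongside compound; SIE-controlled beta-lactamase reporter measured as 460/530 nm FRET emission ratio; on the % scale 0 is the no-effect control and ±100 the full control effect.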 As to conditions: ME-180 SIE beta-lactamase reporter, IL-6 stimulated, 5 h. An outline of the steps:
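FRET read-out (405 nm excitation, 460/530 nm emission) of a beta-lactamase reporter under a STAT-inducible element in ME-180 cervical carcinoma cells. Cells with compound receive 40 pM IL-6 for 5 h. Values are normalised to AC90 stimulation and AC90 JAK-inhibitor controls.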

Assay [3] can be described thus: Cell Viability - BJ (AID 421; calls by dose curve;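 further: potency means the concentration at half of the fitted maximal effect; cells exposed to compound for 40 hours at 37 °C before readout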). As to conditions: BJ fibroblast viability, qHTS. The method in brief: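 Cytotoxicity as drop in intracellular ATP (CellTiter-Glo, 20 min RT) after 40 hr compound exposure of BJ fibroblasts at 37 °C. Titrations scaled between DMSO and 100 uM tamoxifen, Hill-fitted for AC50.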
Assay [4] can be described thus: Cell Viability - Jurkat (AID 426;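 active means dose-dependent loss of cell ATP signal giving a full or clear fitted curve, ranked by lower potency value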; further: potency means the concentration at half of the fitted maximal effect). The note with it: qHTS. An outline of the steps:
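Cytotoxicity taken as drop in cellular ATP (CellTiter-Glo luminescence, 20 min room temperature) after 40 hr, 37C treatment of 5000 Jurkat Clone E6-1 cells per well; concentration-response fitted with Hill equation for AC50.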

Assay [5] is described as follows: Cell Viability - Hek293 (AID 427;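 active means compounds whose dose-response curve shows a full or clear partial loss of cell viability, called from curve shape rather than a numeric limit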;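 further: potency means the concentration at half of the fitted maximal effect; cells exposed to compound for 40 hours at 37 °C before reading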). The note with it: qHTS. An outline of the steps: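 Luminescent ATP content (CellTiter-Glo, 20 min at room temperature) was measured after a 40 hr, 37 °C compound exposure of HEK293 cells. AC50 values came from Hill-equation fits of qHTS concentration-response data normalized to DMSO and 100 uM tamoxifen.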
The nature of assay [6]: Cell Viability - HepG2 (AID 433; calls by dose curve;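 further: potency means the concentration at half of the fitted maximal effect; potency for ATP loss meaning cytotoxicity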). As to conditions: qHTS. An outline of the steps: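 HepG2 cells, 1500 per well, treated 40 hr at 37 °C in complete medium; viability from intracellular ATP by CellTiter-Glo luminescence. Normalized to DMSO and 100 uM tamoxifen; AC50 from Hill fit of qHTS concentration-response.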
The nature of assay [7]: Cell Viability - MRC5 (AID 434; calls by dose curve;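 further: potency means the concentration at half of the fitted maximal effect; potency reflects cytotoxicity seen as loss of intracellular ATP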). The note with it: MRC5 lung fibroblast viability, qHTS. An outline of the steps: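 ATP luminescence read-out (CellTiter-Glo, 20 min RT) after 40 hr, 37 °C compound exposure of 1500 MRC5 cells/well. Data normalized to DMSO (basal) and 100 uM tamoxifen (100% inhibition); AC50 from standard Hill equation.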
A short description of assay [8]: Cell Viability - SK-N-SH (AID 435; calls by dose curve; further: potency means the concentration at half of the fitted maximal effect). The note with it: SK-N-SH neuroblastoma cell viability qHTS. An outline of the steps: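 SK-N-SH neuroblastoma cells (1500/well) treated 40 h at 37 °C in complete medium; viability read as cellular ATP by CellTiter-Glo luminescence. Normalized to DMSO and 100 uM tamoxifen; AC50 from Hill fits of qHTS concentration-response.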
Assay [9] has as its target Mitogen-activated protein kinase 10 (Mus musculus) (UniProt Q61831). Put plainly: JNK3 AlphaScreen Assay (AID 530).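 Further: kinase came from lysate of stimulated human HepG2 cells; signal reports phosphorylation of biotinylated GST-cJun 1-79 at Ser73 with 10 µM ATP; on the % scale 0 is the no-effect control and ±100 the full control effect.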 The note with it: JNK3 lysate, c-Jun phosphorylation; series mostly up to 57.1 µM. An outline of the steps: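 Activity was read by AlphaScreen after JNK3-containing HepG2 lysate (cytokine pre-activated) phosphorylated biotinylated GST-cJun with 10 uM ATP at room temperature. Phospho-Ser73 cJun antibody with Protein-A acceptor beads provided detection.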

Assay [10] can be described thus: Cell Viability - NIH 3T3 (AID 541; active means well fitted curve in the direction sought with a large enough effect; an effect the other way counts as inactive or inconclusive;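 further: plate controls were DMSO alone for no effect and tamoxifen positive control for full effect; nearly all actives have a fitted effect of over 25% in size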). The note with it: NIH 3T3 cell viability, qHTS; activity change, negative = cytotoxicity: at 92.2 µM (top of the series). The method in brief: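 Intracellular ATP (CellTiter-Glo luminescence, 20 min at room temperature) measured after 40 hr compound exposure at 37 °C of 1000 NIH 3T3 mouse fibroblasts/well in complete medium; AC50 derived by Hill-equation modelling of qHTS concentration-response curves.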

Assay [11] in a line: Cell Viability - HUV-EC-C (AID 542; active means well fitted curve in the direction sought with a large enough effect; an effect the other way counts as inactive or inconclusive; further: on the % scale 0 is the no-effect control and ±100 the full control effect; nearly all actives have a fitted effect of over 35% in size). The note with it: HUV-EC-C endothelial cell viability, qHTS; series mostly up to 92.2 µM. The method in brief:
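CellTiter-Glo luminescence measured ATP loss in HUV-EC-C cells (1000/well) after 40 hr compound exposure at 37 °C, in complete culture medium. Concentration-response data were Hill-fitted to give AC50.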

Assay [12] is described as follows: Cell Viability - H-4-II-E (AID 543; active means well fitted curve in the direction sought with a large enough effect; an effect the other way counts as inactive or inconclusive; further: on the % scale 0 is the no-effect control and ±100 the full control effect; nearly all actives have a fitted effect of over 35% in size). As to conditions: H-4-II-E rat hepatoma viability; series mostly up to 92.2 µM. An outline of the steps:
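CellTiter-Glo luminescence (intracellular ATP) measured after 40 h compound exposure at 37 °C in H-4-II-E rat hepatoma cells seeded at 1500/well. Values are AC50s fitted with the standard Hill equation.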

Assay [13] can be described thus: Cell Viability - SH-SY5Y (AID 544; active means well fitted curve in the direction sought with a large enough effect; an effect the other way counts as inactive or inconclusive;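 further: 0% = DMSO alone and -100% = 100 µM tamoxifen; nearly all actives have a fitted effect of over 55% in size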). The note with it: SH-SY5Y neuroblastoma cell viability; series mostly up to 92.2 µM. The method in brief:
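Cytotoxicity measured via ATP-dependent luciferase luminescence (CellTiter-Glo) following 40 h, 37 °C exposure of 1500 SH-SY5Y cells per well. Concentration-response data were fitted with the standard Hill equation to give AC50.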

Assay [14] is described as follows: Cell Viability - Renal Proximal Tubule (AID 545; active means well fitted curve in the direction sought with a large enough effect; an effect the other way counts as inactive or inconclusive;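 further: 0% = DMSO only and -100% = 100 µM tamoxifen; nearly all actives have a fitted effect of over 40% in size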). As to conditions: renal proximal tubule cells viability, primary cells of rat origin; series mostly up to 91.7 µM. The method in brief:
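Rat renal proximal tubule primary cells, 1000/well, exposed to compounds for 40 hr at 37 °C in complete medium; cellular ATP read by CellTiter-Glo luminescence. AC50 from concentration-response fitted with standard Hill equation.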

Assay [15] is described as follows: Cell Viability - Mesenchymal (AID 546; active means well fitted curve in the direction sought with a large enough effect; an effect the other way counts as inactive or inconclusive;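 further: cells exposed to compound for 40 hours before reading; 0% = DMSO only and -100% = 100 µM tamoxifen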). As to conditions: mesenchymal cells viability, qHTS; series mostly up to 91.7 µM. An outline of the steps: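 Human renal mesenchymal cells (glomerulus-derived), 1000 cells/well, 5 hr 37 °C pre-incubation; compound 40 hr, 37 °C; CellTiter-Glo, 20 min RT; luminescence; AC50 via Hill equation.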
Assay [16] is described as follows: AP1 Signaling Pathway (AID 357).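 Further: ME-180 reporter cells stimulated with EGF at its EC50 level; on the % scale 0 is the no-effect control and ±100 the full control effect.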 The note with it: ME-180 (cervical carcinoma) AP-1-bla reporter, EGF-induced, beta-lactamase ratio, 5 h. The method in brief:
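In this screen, ME-180 cells in Opti-MEM with 0.5% dialyzed FBS received EC50 EGF and compound titrations for 5 h. AP-1 reporter beta-lactamase was detected via CCF4 ratio, giving AC50 for positive and negative modulators.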

Assay [17] has as its target Cytochrome P450 1A2 (Homo sapiens) (UniProt P05177). As to the kind of experiment: p450-cyp1a2 (AID 410; calls by dose curve; further: potency means the concentration at half of the fitted maximal effect;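 on activity change, negative = inhibition: -100% = full effect of reference inhibitor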). The note with it: recombinant CYP1A2, luciferin-ME demethylation, luminescence; series mostly up to 25.6 µM. The method in brief: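 Luminescent demethylation readout: Luciferin-ME (100uM, equal to Km) turned over by 20nM CYP1A2 for 60 min at room temperature after NADPH regeneration addition, following 10 min compound preincubation. Normalization used 57 uM furafylline as full inhibition.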

In assay [18] the target is Glucocorticoid receptor (Homo sapiens) (UniProt P04150). Put plainly: GR-GFP Redistribution (AID 450;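 active means compounds whose dose series gives a full or clear partial fitted curve of increased nuclear translocation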; further: potency means the concentration at half of the fitted maximal effect). The note with it: U2OS GR-GFP nuclear translocation, laser cytometry, 2 h.
Sequence of Glucocorticoid receptor (Homo sapiens) (P04150 whole entry, looked up, the tested form may be a part): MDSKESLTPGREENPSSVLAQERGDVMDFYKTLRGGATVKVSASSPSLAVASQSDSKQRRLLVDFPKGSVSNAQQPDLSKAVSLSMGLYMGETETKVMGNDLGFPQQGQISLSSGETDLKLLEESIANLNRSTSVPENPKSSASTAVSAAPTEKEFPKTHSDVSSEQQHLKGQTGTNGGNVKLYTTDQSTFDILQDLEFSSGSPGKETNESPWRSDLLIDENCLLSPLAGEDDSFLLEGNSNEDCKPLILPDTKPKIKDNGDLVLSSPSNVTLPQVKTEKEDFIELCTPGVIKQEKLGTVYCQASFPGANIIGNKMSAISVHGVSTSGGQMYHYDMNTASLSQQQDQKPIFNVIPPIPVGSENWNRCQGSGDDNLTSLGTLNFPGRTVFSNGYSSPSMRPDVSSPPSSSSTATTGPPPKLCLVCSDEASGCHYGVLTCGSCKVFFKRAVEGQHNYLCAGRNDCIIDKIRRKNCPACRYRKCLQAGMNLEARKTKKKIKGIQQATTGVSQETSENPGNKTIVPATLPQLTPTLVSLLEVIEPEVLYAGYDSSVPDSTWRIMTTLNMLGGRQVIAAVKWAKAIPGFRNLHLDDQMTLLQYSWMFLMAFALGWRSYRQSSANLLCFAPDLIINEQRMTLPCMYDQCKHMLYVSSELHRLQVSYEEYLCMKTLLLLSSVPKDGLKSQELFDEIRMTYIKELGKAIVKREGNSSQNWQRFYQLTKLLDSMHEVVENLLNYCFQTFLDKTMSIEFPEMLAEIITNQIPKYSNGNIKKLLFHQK
Assay [19] has the same target. Put plainly: GR-EFC Redistribution (AID 451; calls by dose curve; further: potency means the concentration at half of the fitted maximal effect). As to conditions: CHO-K1 GR-EFC translocation, beta-gal luminescence, 2 h. The method in brief: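 CHO-K1 cells expressing nuclear EA and GR-ED fragments of b-gal; compounds titrated up to 46 uM final, 2 h at 37 C. GR nuclear translocation read as complemented b-gal luminescence after 1 h RT detection.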

Sequence of Cytochrome P450 1A2 (Homo sapiens) (P05177 whole entry, looked up): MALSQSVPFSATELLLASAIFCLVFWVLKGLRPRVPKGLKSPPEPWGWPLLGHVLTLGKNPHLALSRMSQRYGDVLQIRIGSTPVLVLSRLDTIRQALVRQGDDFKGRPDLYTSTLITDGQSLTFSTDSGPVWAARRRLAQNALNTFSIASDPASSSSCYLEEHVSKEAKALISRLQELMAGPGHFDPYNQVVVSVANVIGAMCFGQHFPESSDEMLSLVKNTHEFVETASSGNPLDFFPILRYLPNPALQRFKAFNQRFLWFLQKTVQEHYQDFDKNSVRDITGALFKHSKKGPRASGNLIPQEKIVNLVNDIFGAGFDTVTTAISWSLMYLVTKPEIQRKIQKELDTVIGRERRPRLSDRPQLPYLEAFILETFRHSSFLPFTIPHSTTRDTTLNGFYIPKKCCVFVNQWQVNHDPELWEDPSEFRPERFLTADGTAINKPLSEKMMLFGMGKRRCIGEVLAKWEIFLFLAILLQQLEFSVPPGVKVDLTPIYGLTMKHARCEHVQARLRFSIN

On to `CC(CN1c2ccccc2Sc2ccccc21)N(C)C` (centres undefined), for which the activity change, negative = inhibition in assay [1] (at 17.2 µM (top of the series)) was -73.5% (active). Also, in [2] (at 17.2 µM (top of the series)), the activity, negative = inhibition is -1.09%.
In the case of `CCCCCCCCCCCCOS(=O)(=O)O`, the Potency in [3], in [4], in [5], in assay [6], in [7] and in assay [8] was over 92 µM throughout. Moreover, the Potency entry in [9], in assay [10], in [11], in [12], in assay [13] and in assay [14] was “inactive” each time. In [15], the outcome was inactive.
On to `Oc1cccc(O)c1`, for which the Potency in assay [3], in [5], in assay [6] and in assay [7] was over 92 µM throughout. For the same compound, the Potency entry in assay [9], in [10], in assay [11], in [12] and in assay [14] was “inactive” each time. The compound was classed as inactive in assay [15].
Consider `CCCCCCCCCCCCCCCC(=O)NCCO`, for which the activity change, negative = inhibition is 11.1% in assay [16] (at 38 µM (top of the series)) and 9.44% in assay [1] (at 38 µM (top of the series)). For the same compound, the activity, negative = inhibition in [2] (at 38 µM (top of the series)) was -2.15%. In [9], the Potency entry is “inactive”.
Take `CSc1ccc2c(c1)N(CCC1CCCCN1C)c1ccccc1S2` (centres undefined): the activity change, negative = inhibition in assay [1] (at 17.2 µM (top of the series)) was -83% (active).
Take `O=C1O[C@H]([C@@H](O)CO)C(O)=C1O`: the Potency in assay [3], in assay [4], in assay [5], in assay [6], in [7] and in assay [8] was over 92 µM throughout. For the same compound, the Potency result in [9], in assay [10], in assay [11], in assay [12], in [13] and in assay [14] was “inactive” each time. The call in assay [15] was inactive.
Turning to `O=c1cc(CO)occ1O`, the Potency result in assay [17] and in assay [9] was “inactive” throughout. Besides, the Potency in assay [18] and in assay [19] was over 46 µM in each case.
Take `CN(C)CCN(Cc1ccccc1)c1ccccn1`: the Potency in assay [18] was over 20.6 µM.
Regarding `NCCNCCNCCNCCN`, the Potency in assay [3], in assay [4], in assay [5], in [6], in assay [7] and in assay [8] was over 92 µM throughout. Also, the Potency entry in assay [9], in assay [10], in assay [11], in assay [12], in [13] and in [14] was “inactive” in each case. In addition, the result in assay [15] was inactive.
Take `CN(C)CCC=C1c2ccccc2CCc2ccccc21`: the Potency in assay [17] was 15.8 µM (active); in assay [18] it was > 46 µM and > 20.6 µM; in assay [19], > 46 µM and > 20.6 µM. Besides, the activity change, negative = inhibition in [1] (at 17.2 µM (top of the series)) was -80% (active). Besides, the activity, negative = inhibition in [2] (at 17.2 µM (top of the series)) is -2.52% and 2.81%; in assay [2] (at 38 µM (top of the series)), 28.3%. Moreover, in assay [9], the Potency result was “inactive”.
Take `CN(C)CCCN1c2ccccc2Sc2ccc(Cl)cc21`: the activity change, negative = inhibition in assay [1] (at 17.2 µM (top of the series)) was -73.6% (active). The activity, negative = inhibition in assay [2] (at 17.2 µM (top of the series)) is -1.56% and 4.13%; in assay [2] (at 38 µM (top of the series)), -20.2%. In addition, the Potency in [18] is over 20.6 µM; in [19] it was > 46 µM and > 20.6 µM. Besides, the Potency result in assay [9] is “inactive”.
`CN(C)CCCN1c2ccccc2CCc2ccccc21`: the Potency result in assay [17] and in assay [9] was “inactive” each time. Besides, in assay [2] (at 17.2 µM (top of the series)), the activity, negative = inhibition was 2.6% and 1.4%.
As for `Cn1cc[nH]c1=S`, the values for the activity change, negative = inhibition in assay [16] (at 17.2 µM (top of the series)) and in assay [1] (at 17.2 µM (top of the series)) were -7.08% and -4.58%, respectively. Further, the activity, negative = inhibition in assay [2] (at 17.2 µM (top of the series)) is -3.77%. The Potency entry in assay [9] was “inactive”.
Consider `CCCc1c(OCCCCc2nn[nH]n2)ccc(C(C)=O)c1O`, for which the activity change, negative = inhibition in assay [16] (at 17.2 µM (top of the series)) is -20.5%. In assay [2] (at 17.2 µM (top of the series)), the activity, negative = inhibition is -12.8%. Besides, in [18], the Potency is over 20.6 µM.
